# Many of the other results were omitted from the sample, so hits are more common in it than they were.
# HTT aggregate – qHTS Multiplex Assay to Identify Dual Action Probes in a Cell Model of Huntington: Aggregate Formation (GFP). Potency, µM (top dose mostly 46.1 µM), without a hit: at the top dose activity change, negative = inhibition, actives largely listed as inhibitors. AID 1688, 2009. actives 1.1% (n = 220,000). PC12 HttQ103-GFP aggregates, Acumen cytometry, 40 h; also: % is scaled to controls: 0 for no effect and ±100 for the full control effect; nearly all actives have a fitted effect of over 60% in size
#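 Steps: seed 1500 PC12 HTTQ103-GFP cells/well; add tebufenozide, 100 nM final; add compound titration; add ATPLite reagent; quantify GFP aggregates by laser scanning cytometry.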
# Anesthetic bind – qHTS Assay for Identification of Novel General Anesthetics. apoferritin/1-aminoanthracene competitive binding, fluorescence. Potency, µM (titrated, usually from 77.5 µM), for the others: top-dose activity change, negative = displacement, usual class: inhibitors. Ferritin light chain (Equus caballus), P02791. AID 485281, 2010. actives 0.074% (n = 350,000); also: % is scaled to controls: 0 for no effect and ±100 for the full control effect; nearly all actives have a fitted effect of over 20% in size
# Target sequence (P02791 2-175 limits assumed): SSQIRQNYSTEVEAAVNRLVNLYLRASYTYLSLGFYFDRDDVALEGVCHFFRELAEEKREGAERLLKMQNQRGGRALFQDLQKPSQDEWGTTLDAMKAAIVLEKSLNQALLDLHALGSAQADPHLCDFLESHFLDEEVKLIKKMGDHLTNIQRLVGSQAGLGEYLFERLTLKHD
#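 Horse-spleen apoferritin (10 uM) was mixed with 50% saturated 1-aminoanthracene in PBS, exposed to compounds for 10 min at room temperature, and read for fluorescence (ex 380 nm, em 535 nm). Competitive displacement was fitted with a four-parameter Hill equation.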
# HTT cytoprotect – qHTS Multiplex Assay to Identify Dual Action Probes in a Cell Model of Huntington: Cytoprotection (ATP); PC12 HTT-Q103 induced, cytoprotection, ATP luminescence, 40 h; Potency, µM (highest dose often 56.4 µM), for the others: cytoprotection (ATP increase), actives largely listed as activators; actives 0.14% (n = 230,000); also: % of control where 0% means no effect; nearly all actives have a fitted effect of over 45% in size
#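 Compounds were screened for protection of PC12 cells against cell death after tebufenozide induction (100 nM final) of mutant Huntingtin exon 1 (Q103) fused to GFP.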
# PINK1 expr mod – A Quantitative High throughput Screen to Identify Chemical Modulators of PINK1 Expression; PINK1 immunofluorescence, high-content cytometry, 24 h; Potency, µM (doses to about 76.6 µM), without a hit: top-dose activation (PINK1 increase), most hits filed as activators; actives 0.2% (n = 410,000); AID 624263, 2012; active = well fitted activation curve with a large enough effect; inconclusive = small, poorly fitted or top-dose-only effect; cell line not stated here; also: % of control where 0% means no effect; nearly all actives have a fitted effect of over 65% in size
#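 Readout is PINK1 immunofluorescence, quantified alongside mitochondrial, cell and nuclear markers by laser-scanning microplate cytometry. Cells from a stable line were exposed to compound titrations (5 concentrations) for 24 hours, with CCCP controls.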
# Epigenetic derep – Quantitative High-Throughput Screen for Regulators of Epigenetic Control; murine LDR cells, GFP reporter derepression, 30 h; Potency, µM (highest dose often 53.9 µM), without a hit: top-dose GFP activation, usual class: activators; actives 0.2% (n = 280,000); also: % of control where 0% means no effect; nearly all actives have a fitted effect of over 60% in size
#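 Murine LDR cells bearing a silenced CMV-driven GFP reporter were exposed to compound for 30 h at 37 C. After PBS washes, GFP-positive cells (20-120 um objects) counted by laser-scanning microplate cytometry.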
# PTAP TSG101 blk – qHTS Assay for Iinhibitors of HIV-1 Budding by Blocking the Interaction of PTAP/TSG101 | Fluorescence polarization, FITC-PTAP peptide / Tsg101 binding | AID 493005, 2010 | 340,000 tested, under 10 active | Tumor susceptibility gene 101 protein (Homo sapiens), Q99816 | Potency, µM (titrated, usually from 115 µM), without a hit: top-dose activity change, negative = inhibition, most hits filed as inhibitors; active = well fitted inhibition curve with a large enough effect in the main read-out, with a control signal flat, not every such curve was filed as active; inconclusive = small, poorly fitted or top-dose-only effect, or effect the other way, or a change in a side signal; inactive = no such curve, though single readings can be large or run the other way; also: % of control where 0% means no effect
# Target sequence (Q99816 whole entry, looked up): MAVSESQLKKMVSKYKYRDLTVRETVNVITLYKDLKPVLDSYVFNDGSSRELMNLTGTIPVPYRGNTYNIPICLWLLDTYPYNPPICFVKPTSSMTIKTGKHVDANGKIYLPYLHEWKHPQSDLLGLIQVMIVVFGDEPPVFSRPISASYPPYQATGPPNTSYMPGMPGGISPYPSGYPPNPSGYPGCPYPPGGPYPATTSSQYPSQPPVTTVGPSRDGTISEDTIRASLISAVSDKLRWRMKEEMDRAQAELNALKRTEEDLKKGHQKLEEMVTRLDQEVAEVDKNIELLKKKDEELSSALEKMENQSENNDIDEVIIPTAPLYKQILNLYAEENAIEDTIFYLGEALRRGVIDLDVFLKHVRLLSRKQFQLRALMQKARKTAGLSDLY
#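 Fluorescence polarization binding of Tsg101 binding domain (10 uM final) to FITC-labeled PTAP peptide (50 nM final) in HEPES pH 7.5 buffer with NaCl, Tween 20, EDTA, TCEP. Compounds added before peptide; binding 20 min at RT.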
# * hit, by the source's call; u = inconclusive; x = no result given; ! = a repeat was not active; [ ] = remark or other dose. Unless noted, calls follow the shape of the dose curve; as a rule, active = well fitted curve in the direction sought with a large enough effect; inconclusive = small, poorly fitted or top-dose-only effect, or another doubt; inactive = no such curve, though single readings can be large; an effect the other way counts as inactive or inconclusive. Potency is read from the fitted curve at half-maximal effect.
SMILES,HTT aggregate,Anesthetic bind,HTT cytoprotect,PINK1 expr mod,Epigenetic derep,PTAP TSG101 blk
COc1ccccc1CC(=O)Nc1ccc([N+](=O)[O-])cc1O,-3.9%[9.22 µM],-15.5%,-5.8%[10 µM],39.8µM*,-0.1%,-2.8%
CCCc1nc2ccccc2c(=O)n1/N=C/c1ccccc1O,10µM*,-12.6%,-13.8%[0.074 µM],2.8%,-0.7%,-10.0%
O=C(Nc1ccncc1)c1cnn2c1NC(=C1CC1)C=C2C(F)F,x,x,x,0.4%,x,x
O=C1CC(c2ccccc2)Cc2nc3nc(C(F)(F)F)nn3cc21 (centres undefined),12.6µM*,-6.7%,-6.9%,u,7.4%,-7.6%
CCOC(=O)c1sc(NC(=O)c2cc(-c3ccccc3)nc3ccccc23)c(C#N)c1C,7.08µM*,-7.3%,-91.2%,u,3.8%,1.3%
COc1cccc(CNc2ncnc3cc(OC)c(OC)cc23)c1,u,-1.2%,19.7%[10 µM],6.4%,-3.0%,-7.0%
CCC1C(=O)NCCN1Cc1ccc2c(c1)CN(Cc1cccc(OC)c1OC)CCO2 (centres undefined),x,x,x,-0.1%,x,x
COc1cc2ncnc(NCc3ccc(C)cc3)c2cc1OC,35.5µM*,27.4%,-19.3%[10 µM],0.6%,-2.0%,-0.4%
COc1ccc(/C=C/C(=O)N2CCc3c(cnc(C)c3CNC(=O)c3ccsc3)C2)cc1OC,x,x,x,-0.8%,x,x
C[n+]1c2n(c3ccccc31)N=C(c1ccccc1)CS2,10µM*,u,-48.7%,u,4.4%,-6.2%
Cc1ccc(C(=O)NCCCNc2ccc(C(F)(F)F)cc2[N+](=O)[O-])cc1,-19.4%,-3.0%,-8.0%[10 µM],12.2%,2.1%,-0.4%
CCN(C(=O)CSc1nc2cc(Cl)ccc2c(=O)n1Cc1ccco1)C1CCS(=O)(=O)C1 (centres undefined),25.3%,-4.4%,2.82µM*,0.3%,1.4%,-5.8%
COc1ccc(N(CC(=O)N/N=C(\C)CCc2ccccc2)S(=O)(=O)c2ccc(C)cc2)cc1,10.9%[9.22 µM],7.6%,3.55µM*,0.6%,2.0%,-5.2%
CC(C)(C)c1ccc(C(=O)C[n+]2ccccc2Cl)cc1,x,x,x,0.6%,x,x
O=C(CC1Oc2ccccc2NC1=O)NCc1ccccc1 (centres undefined),9.6%,-16.6%,-4.2%,0.0%,1.7%,-2.6%
CC(/C=C/c1ccccc1)=N\Nc1nc(C)cc(C)n1,-11.3%,2.5%,x,0.3%,-0.1%,-2.9%
O=C(Nc1cccc(C(=O)OCc2cc(=O)n3c4c(sc3n2)CCCC4)c1)c1cccc(F)c1,x,-6.6%,x,-1.8%,-1.1%,x
O=C(NC1CCCC1)c1cc2nc(-c3ccccc3)cc(-c3ccccc3)n2n1,3.55µM*,32.8%,-84.8%[10 µM],2.6%,3.1%,1.0%
CCCc1nc2ccccc2c(=O)n1/N=C/c1c(C)[nH]n(-c2ccc(C)cc2)c1=O,17.8µM*,-14.0%,-5.6%[0.074 µM],5.8%,-1.4%,-3.5%
COc1ccc(CN2CCCC(Cn3cc(C(=O)N4CCCC4)nn3)C2)c(O)c1 (centres undefined),x,x,x,0.9%,x,x
COc1ccc(CN2CCC3(CC2)c2ccccc2[C@@H](NC(=O)c2ccccc2OC)[C@@H]3O)cc1O,x,x,x,0.6%,x,x
Cc1ccc(C(c2sc3nc(-c4ccco4)nn3c2O)N2CCC3(CC2)OCCO3)cc1 (centres undefined),x,-0.6%,x,1.4%,7.0%,x
O=C(c1ccc2c(=O)n(Cc3ccc4c(c3)OCO4)c(=S)[nH]c2c1)N1CCCCC1,5.7%,-7.8%,-8.2%,14.1µM*,-2.6%,-8.4%
Cn1c(=O)c2c(nc(NCCc3ccccc3)n2Cc2ccc(Cl)cc2)n(C)c1=O,x,37.0%,x,23.3%,4.5%,x
Cc1cc(N/N=C/c2ccc([N+](=O)[O-])o2)nc2ccccc12,u,-16.2%,12.2%,u,6.31µM*,3.2%
SMILES,HTT aggregate,Anesthetic bind,HTT cytoprotect,PINK1 expr mod,Epigenetic derep,PTAP TSG101 blk
Cn1cnc([N+](=O)[O-])c1S(=O)(=O)c1cccc(Cl)c1,5.62µM*,-1.0%,x,4.2%,u,0.5%
Cc1noc(/C=C/c2cccnc2)c1[N+](=O)[O-],x,-6.2%,x,-4.0%,x,-7.3%
CCOC(=O)/C(=C\Nc1ccccc1C(F)(F)F)Sc1ncc(C(F)(F)F)cc1Cl,20.9%,-9.4%,-9.8%,8.0%,-6.0%,0.8%
CC1=C(C(=O)OCc2ccc3c(c2)OCO3)C(c2ccc(F)cc2)NC(=O)N1 (centres undefined),1.41µM*,u,-38.4%,-0.3%[38.3 µM],0.2%,-3.8%
CCN(Cc1nc(-c2ccc(OC)c(OC)c2)no1)S(=O)(=O)c1ccc(OC)cc1,x,5.7%,x,1.4%,-1.0%,x
COc1cc(=O)n2c(c1C(=O)N(C)Cc1cscn1)CCN(C(=O)c1cccc(C)c1C)CC2,x,x,x,0.2%,x,x
Cc1occc1-c1nnc(SCC(=O)Nc2nc(-c3ccccc3)cs2)o1,-0.4%,u,2.2%[10 µM],10µM*,6.2%,-5.0%
COc1ccc(-c2cc(CCCC(=O)NCCc3ccc(OC)cc3OC)no2)cc1,-7.1%,-13.5%,-15.4%[0.074 µM],11.2µM*,0.0%,-2.7%
CCOc1ccc(/C=C/c2ccc3ccccc3n2)cc1OCC,x,x,x,1.1%,x,x
O=C(Nc1nc(-c2ccccc2)cs1)c1ccccc1NS(=O)(=O)c1ccc(F)cc1,1.78µM*,-7.1%,-71.5%[10 µM],u,-1.8%,-4.7%
CC(C)(C)Cc1c(-c2ccc(Cl)cc2)nc2ccc(Br)cn12,x,x,x,31.6µM*,x,x
CCOC(=O)/C=c1\s/c(=C\c2sccc2C)c(=O)n1CC(=O)NCc1ccc(C)cc1,-13.2%,48.9%,-60.4%,x,7.94µM*,x
O=C(Nc1ccc(C(=O)N2CCOCC2)cc1)Nc1cccc(Cl)c1,11.2µM*,-7.6%,-24.7%[10 µM],2.8%,0.0%,1.3%
O=C(NCc1ccco1)c1ccccc1NS(=O)(=O)c1ccc(Br)s1,17.8µM*,-15.0%,-52.7%,11.4%,-2.3%,-6.6%
CC(C)(C)NC(=O)Nc1ccc(F)c(Cl)c1,12.6µM*,-12.7%,-25.6%,0.7%,0.5%,-2.1%
COc1ccc(C(=O)c2ccccc2)c(O)c1,11.2µM*!,-10.8%,-33.7%[10 µM],-1.0%,1.7%,-2.2%

# From PubChem BioAssay
